Experimental data as given in PubChem BioAssay.
Calls of active or inactive are those of the source.

Tests used:
[1] = tested on: PRMT1 (protein arginine N-methyltransferase 1); experiment: PRMT1 binders on small-molecule microarrays, primary screen, biochemical, small-molecule microarray, 635 nm fluorescence (AID 1088); conditions: small-molecule microarray binding, higher = more signal;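 note: binding of Prmt1 protein to compounds spotted on small-molecule microarray slides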
[2] = yeast growth modulation, basal conditions, primary screen, YJM789 clinical isolate, OD600, 24 h (AID 1089);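 note: growth of clinical yeast isolate S. cerevisiae YJM 789 seeded 1000 cells per well; test concentration not given here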; conditions: S. cerevisiae YJM789 growth, higher = more signal, called active from +8 up or from −8 down
[3] = fission yeast growth modulation, primary screen, strain 972, OD600, 24 h, no modulator (AID 1090);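 note: basal condition with compound alone and no growth modifier present; test concentration not given here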; conditions: S. pombe 972 growth, higher = more signal, called active from +8 up or from −8 down
[4] = S. cerevisiae growth modulation with rapamycin, primary screen, strain BY4716, OD600, 96 h (AID 1091); conditions: higher = more signal, called active from +8 up or from −8 down; note: test concentration not given here
[5] = target: Torsin-1A-interacting protein 2 (Homo sapiens) (UniProt Q8NFQ8); experiment: LULL1 binders on small-molecule microarray, primary screen, cell lysate, human LULL1 lysate, 635/667 nm fluorescence (AID 1092); conditions: hLULL1 lysate binding, 635 nm fluorescence, higher = more signal;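 note: probe is lysate of COS7 cells overexpressing human LULL1; score merges per-feature 667 nm fluorescence with signal-to-noise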
Chain of Torsin-1A-interacting protein 2 (Homo sapiens) (Q8NFQ8 whole entry, looked up): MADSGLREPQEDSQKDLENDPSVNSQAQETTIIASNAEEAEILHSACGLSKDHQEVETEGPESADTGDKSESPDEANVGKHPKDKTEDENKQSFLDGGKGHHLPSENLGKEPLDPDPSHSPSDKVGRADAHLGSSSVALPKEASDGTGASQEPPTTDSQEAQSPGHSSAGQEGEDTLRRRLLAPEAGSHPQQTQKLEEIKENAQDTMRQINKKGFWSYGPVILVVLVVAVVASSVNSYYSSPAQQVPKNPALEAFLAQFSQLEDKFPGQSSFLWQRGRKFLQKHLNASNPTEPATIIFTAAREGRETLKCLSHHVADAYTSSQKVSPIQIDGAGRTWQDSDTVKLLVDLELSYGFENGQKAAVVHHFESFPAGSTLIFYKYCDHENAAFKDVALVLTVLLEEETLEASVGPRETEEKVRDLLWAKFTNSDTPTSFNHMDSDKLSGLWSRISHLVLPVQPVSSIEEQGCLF

[6] = E. coli growth modulation, two-sided OD650, primary screen, E. coli filamentation project, strain DRC41, 24 h (AID 1093); conditions: OD650, 24 h, higher = more signal, called active from +8 up or from −8 down;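 note: MC1000 strain lacking acrAB efflux and sulA so SOS filamentation is blocked; test concentration not given here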
[7] = small-molecule microarray binders of probe aLefty2, primary screen, biochemical, biotinylated probe, 635/667 nm fluorescence (AID 1094); conditions: higher = more signal;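 note: score merges spot fluorescence near 667 nm with spot signal-to-noise ratio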
[8] = tested on: Noggin (protein binding on small-molecule microarray); experiment: Noggin binders on small-molecule microarray, primary screen, biochemical, 635/667 nm fluorescence (AID 1095); conditions: 635 nm fluorescence, higher = more signal;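 note: score merges 667 nm feature fluorescence with signal to noise over triplicate slides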
[9] = target: Neurogenic locus notch homolog protein 3 (Homo sapiens) (UniProt Q9UM47); experiment: NOTCH3 binders on small-molecule microarray, primary screen, biochemical, 635/667 nm fluorescence (AID 1096); conditions: NOTCH3 binding, 635 nm fluorescence, higher = more signal
Chain of Neurogenic locus notch homolog protein 3 (Homo sapiens) (Q9UM47 whole entry, looked up): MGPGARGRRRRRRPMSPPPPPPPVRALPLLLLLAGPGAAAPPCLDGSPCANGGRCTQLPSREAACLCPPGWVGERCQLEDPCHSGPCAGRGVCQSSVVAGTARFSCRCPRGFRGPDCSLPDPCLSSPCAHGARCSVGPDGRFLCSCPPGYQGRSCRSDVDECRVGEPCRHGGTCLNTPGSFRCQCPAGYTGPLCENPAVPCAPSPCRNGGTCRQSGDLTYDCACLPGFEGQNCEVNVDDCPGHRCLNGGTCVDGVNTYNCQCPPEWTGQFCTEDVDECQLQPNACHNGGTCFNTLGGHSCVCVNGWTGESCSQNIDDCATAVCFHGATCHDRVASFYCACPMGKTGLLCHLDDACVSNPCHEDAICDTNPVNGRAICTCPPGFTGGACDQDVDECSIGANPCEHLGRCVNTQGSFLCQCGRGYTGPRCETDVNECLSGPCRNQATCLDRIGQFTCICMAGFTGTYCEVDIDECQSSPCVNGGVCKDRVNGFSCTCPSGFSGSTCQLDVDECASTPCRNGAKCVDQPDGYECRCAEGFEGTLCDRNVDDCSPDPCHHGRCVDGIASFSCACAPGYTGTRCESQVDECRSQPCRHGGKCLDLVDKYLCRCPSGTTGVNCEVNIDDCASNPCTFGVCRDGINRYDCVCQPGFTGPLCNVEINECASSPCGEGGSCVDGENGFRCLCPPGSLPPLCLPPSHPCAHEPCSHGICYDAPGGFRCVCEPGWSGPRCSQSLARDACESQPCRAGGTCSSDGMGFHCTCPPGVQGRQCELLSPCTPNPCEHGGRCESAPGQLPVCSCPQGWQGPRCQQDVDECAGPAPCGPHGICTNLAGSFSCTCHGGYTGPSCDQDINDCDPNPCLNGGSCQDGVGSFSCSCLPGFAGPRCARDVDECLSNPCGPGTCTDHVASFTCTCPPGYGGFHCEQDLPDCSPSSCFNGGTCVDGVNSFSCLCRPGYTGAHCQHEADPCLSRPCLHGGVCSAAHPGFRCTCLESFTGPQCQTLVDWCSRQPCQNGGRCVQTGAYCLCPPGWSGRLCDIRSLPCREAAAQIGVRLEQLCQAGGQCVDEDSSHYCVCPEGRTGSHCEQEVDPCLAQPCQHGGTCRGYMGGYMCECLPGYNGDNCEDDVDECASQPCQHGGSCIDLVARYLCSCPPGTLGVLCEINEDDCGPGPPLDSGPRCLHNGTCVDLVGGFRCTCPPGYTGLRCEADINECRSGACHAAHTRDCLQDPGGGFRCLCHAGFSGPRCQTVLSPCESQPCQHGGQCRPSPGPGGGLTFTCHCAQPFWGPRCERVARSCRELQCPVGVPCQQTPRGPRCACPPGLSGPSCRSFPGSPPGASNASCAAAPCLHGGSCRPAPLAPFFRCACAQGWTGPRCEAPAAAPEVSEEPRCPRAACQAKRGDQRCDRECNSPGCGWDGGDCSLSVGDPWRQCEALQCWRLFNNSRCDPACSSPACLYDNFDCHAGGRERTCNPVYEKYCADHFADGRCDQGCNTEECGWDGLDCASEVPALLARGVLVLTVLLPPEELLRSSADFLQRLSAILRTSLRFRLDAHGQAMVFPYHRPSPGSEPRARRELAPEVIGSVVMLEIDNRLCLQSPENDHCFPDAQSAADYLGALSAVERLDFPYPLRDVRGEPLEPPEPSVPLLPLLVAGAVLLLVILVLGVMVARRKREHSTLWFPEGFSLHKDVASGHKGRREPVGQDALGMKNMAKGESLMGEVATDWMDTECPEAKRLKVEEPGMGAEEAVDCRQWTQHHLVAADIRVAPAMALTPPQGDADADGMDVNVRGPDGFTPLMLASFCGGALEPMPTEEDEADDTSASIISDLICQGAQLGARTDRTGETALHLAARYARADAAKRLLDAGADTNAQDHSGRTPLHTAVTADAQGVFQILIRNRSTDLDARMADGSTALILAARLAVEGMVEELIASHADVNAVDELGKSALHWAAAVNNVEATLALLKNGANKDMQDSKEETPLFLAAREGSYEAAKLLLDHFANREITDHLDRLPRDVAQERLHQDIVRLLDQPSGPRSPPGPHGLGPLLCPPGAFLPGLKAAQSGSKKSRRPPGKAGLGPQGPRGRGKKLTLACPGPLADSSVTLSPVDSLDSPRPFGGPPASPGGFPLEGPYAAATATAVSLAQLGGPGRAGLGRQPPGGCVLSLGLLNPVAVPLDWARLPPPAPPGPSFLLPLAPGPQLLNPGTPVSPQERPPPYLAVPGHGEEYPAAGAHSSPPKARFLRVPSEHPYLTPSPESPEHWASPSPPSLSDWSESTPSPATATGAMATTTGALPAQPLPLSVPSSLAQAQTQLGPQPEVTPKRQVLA

[10] = small-molecule microarray binders of probe aEGFR, primary screen, biochemical, biotinylated probe, 635/667 nm fluorescence (AID 1097); conditions: higher = more signal;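 note: probe is a biotinylated anti-EGFR antibody binding compounds printed on slides; score combines fluorescence near 667 nm and signal to noise of each spot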
[11] = tested on: Plasmodium falciparum Sir2 (PF13_0152, Sir2A); experiment: pfSir2 binders on small-molecule microarrays, primary screen, biochemical, small-molecule microarray, 635 nm fluorescence (AID 1098); conditions: small-molecule microarray binding, fluorescence 635 nm; higher = more signal;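 note: score merges spot fluorescence intensity with its signal-to-noise ratio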
[12] = small-molecule microarray binders of probe aDKK1, primary screen, biochemical, biotinylated probe, 635/667 nm fluorescence (AID 1099); conditions: higher = more signal;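 note: score merges 667nm spot fluorescence with signal to noise across triplicate slides; reference of the scale not given here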
[13] = small-molecule microarray binders of probe aCHRDL2, primary screen, biochemical, biotinylated probe, 635/667 nm fluorescence (AID 1100); conditions: higher = more signal
[14] = splicing luciferase reporter signal modulators, primary screen, spliceosome inhibition project, cell-based, HEK293, splice +/- reporter (AID 1101); conditions: luminescence, 24 h, higher = more signal, called active from +8 up or from −8 down;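 note: HEK293 cells carrying a splicing-competent luciferase reporter gene; test concentration not given here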
[15] = target: Fibroblast growth factor 10 (Homo sapiens) (UniProt O15520); experiment: FGF10 binders on small-molecule microarrays, primary screen, biochemical, small-molecule microarray, 635 nm fluorescence (AID 1102); conditions: FGF10 binding, fluorescence 635 nm, higher = more signal
Chain of Fibroblast growth factor 10 (Homo sapiens) (O15520 whole entry, looked up): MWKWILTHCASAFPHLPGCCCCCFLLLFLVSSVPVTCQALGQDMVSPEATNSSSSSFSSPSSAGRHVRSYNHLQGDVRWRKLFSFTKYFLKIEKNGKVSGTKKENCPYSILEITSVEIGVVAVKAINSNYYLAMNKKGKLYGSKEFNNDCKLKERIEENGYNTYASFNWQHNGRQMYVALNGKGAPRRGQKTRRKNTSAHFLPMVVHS

[16] = tested on: glycogen synthase kinase-3 (GSK3A per assay name; protocol says GSK3B); experiment: GSK3 binders on small-molecule microarrays, primary screen, biochemical, small-molecule microarray, 635 nm fluorescence, GSK3A (AID 1103); conditions: small-molecule microarray binding, fluorescence 635 nm; higher = more signal; note: the record names both GSK3A and GSK3B
[17] = target: Epidermal growth factor receptor (Homo sapiens) (UniProt P00533); experiment: EGFR binders on small-molecule microarrays, primary screen, biochemical, small-molecule microarray, 635 nm fluorescence (AID 1104); conditions: EGFR binding, higher = more signal;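 note: score merges 667 nm emission intensity with spot signal to noise over triplicate slides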
Chain of Epidermal growth factor receptor (Homo sapiens) (P00533 whole entry, looked up): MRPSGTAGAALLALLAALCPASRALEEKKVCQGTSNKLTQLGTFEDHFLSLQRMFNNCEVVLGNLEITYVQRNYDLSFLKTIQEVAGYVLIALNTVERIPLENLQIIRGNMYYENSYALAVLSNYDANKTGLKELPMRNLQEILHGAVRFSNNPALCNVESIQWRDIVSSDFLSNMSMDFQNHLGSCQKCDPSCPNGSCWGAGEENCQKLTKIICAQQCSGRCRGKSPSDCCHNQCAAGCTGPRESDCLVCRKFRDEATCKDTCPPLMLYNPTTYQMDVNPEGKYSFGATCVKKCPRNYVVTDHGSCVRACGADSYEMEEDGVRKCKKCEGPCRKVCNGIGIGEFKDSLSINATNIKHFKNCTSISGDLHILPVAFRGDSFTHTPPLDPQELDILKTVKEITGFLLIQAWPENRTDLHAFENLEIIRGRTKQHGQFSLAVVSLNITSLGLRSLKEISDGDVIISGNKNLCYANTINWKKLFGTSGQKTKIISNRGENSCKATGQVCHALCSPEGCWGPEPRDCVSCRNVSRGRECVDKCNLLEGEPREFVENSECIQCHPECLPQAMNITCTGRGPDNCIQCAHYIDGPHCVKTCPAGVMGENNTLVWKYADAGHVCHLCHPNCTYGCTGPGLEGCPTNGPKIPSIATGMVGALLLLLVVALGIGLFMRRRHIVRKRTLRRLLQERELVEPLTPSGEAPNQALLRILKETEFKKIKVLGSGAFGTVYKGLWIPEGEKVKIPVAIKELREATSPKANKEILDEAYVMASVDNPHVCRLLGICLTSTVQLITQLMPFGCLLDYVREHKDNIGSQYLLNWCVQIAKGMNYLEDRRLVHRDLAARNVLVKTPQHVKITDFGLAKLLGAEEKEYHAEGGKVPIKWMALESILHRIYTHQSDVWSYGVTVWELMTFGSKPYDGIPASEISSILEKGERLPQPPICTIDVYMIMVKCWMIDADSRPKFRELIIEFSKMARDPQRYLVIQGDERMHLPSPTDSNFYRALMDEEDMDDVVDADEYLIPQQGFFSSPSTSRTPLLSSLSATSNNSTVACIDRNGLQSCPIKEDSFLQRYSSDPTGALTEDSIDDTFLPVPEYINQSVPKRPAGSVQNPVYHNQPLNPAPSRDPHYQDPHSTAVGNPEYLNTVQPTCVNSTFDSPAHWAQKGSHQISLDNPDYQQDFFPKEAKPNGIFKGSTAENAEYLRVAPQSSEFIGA

[18] = target: Follistatin-related protein 3 (Homo sapiens) (UniProt O95633); experiment: FSTL3 binders on small-molecule microarrays, primary screen, biochemical, small-molecule microarray, 635 nm fluorescence (AID 1105); conditions: FSTL3 binding, higher = more signal;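 note: score merges emission near 667 nm and signal to noise per printed spot across three slides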
Chain of Follistatin-related protein 3 (Homo sapiens) (O95633 whole entry, looked up): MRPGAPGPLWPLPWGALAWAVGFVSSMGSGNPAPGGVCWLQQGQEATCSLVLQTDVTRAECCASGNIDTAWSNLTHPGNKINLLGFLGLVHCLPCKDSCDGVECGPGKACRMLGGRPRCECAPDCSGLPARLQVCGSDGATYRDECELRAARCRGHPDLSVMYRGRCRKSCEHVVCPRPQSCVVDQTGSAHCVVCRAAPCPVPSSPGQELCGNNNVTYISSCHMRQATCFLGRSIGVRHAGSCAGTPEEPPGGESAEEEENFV

[19] = target: Dickkopf-related protein 1 (Homo sapiens) (UniProt O94907); experiment: DKK1 binders on small-molecule microarrays, primary screen, biochemical, small-molecule microarray, 635 nm fluorescence scan (AID 1106); conditions: DKK1 binding, higher = more signal;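 note: score merges emission near 667 nm with signal to noise over three replicate slides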
Chain of Dickkopf-related protein 1 (Homo sapiens) (O94907 whole entry, looked up): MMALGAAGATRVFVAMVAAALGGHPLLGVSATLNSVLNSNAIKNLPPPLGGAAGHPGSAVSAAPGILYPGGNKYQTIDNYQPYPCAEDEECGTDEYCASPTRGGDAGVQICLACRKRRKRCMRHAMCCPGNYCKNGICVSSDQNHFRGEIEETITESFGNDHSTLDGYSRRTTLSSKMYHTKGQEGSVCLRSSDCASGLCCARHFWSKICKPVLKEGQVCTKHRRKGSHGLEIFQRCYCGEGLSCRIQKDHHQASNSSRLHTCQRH

[20] = tested on: Inhibin beta A chain (activin A); experiment: INHBA (activin A) binders on microarrays, primary screen, biochemical, small-molecule microarray, 635 nm fluorescence scan (AID 1107); conditions: small-molecule microarray binding, higher = more signal;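 note: mouse activin A protein probed at 4.33 µg/mL on printed slides; score merges bound-protein fluorescence near 667 nm with spot signal-to-noise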

Structure (SMILES) | composite z-score [1] | z-score [2] | z-score [3] | z-score [4] | composite z-score [5] | z-score [6] | composite z-score [7] | composite z-score [8] | composite z-score [9] | composite z-score [10] | composite z-score [11] | composite z-score [12] | composite z-score [13] | z-score [14] | composite z-score [15] | composite z-score [16] | composite z-score [17] | composite z-score [18] | composite z-score [19] | composite z-score [20]
CC(C)(C)OC(=O)CC[C@]1(C(=O)N2CCCCC2)N=C(c2ccc(OCCCO)cc2)O[C@H]1c1ccccc1N=[N+]=[N-] | 1.54 | 0.589 (inactive) | 0.402 (inactive) | 0.73 (inactive) | 3.05 | 1.62 (inactive) | 0.292 | 1.21 | 1.01 | 0.872 | 0.668 | 0.639 | 0.869 | -1.37 (inactive) | 0.968 | 0.736 | 0.6 | 0.81 | -0.135 | 1.34
COc1ccc(CCNC(=O)[C@@H]2c3ccccc3C(=O)N(Cc3ccc(OC(F)(F)F)cc3)[C@H]2c2ccc(CO)cc2)cc1 | 1.55 | -0.392 (inactive) | -0.51 (inactive) | -0.0066 (inactive) | 2.48 | -0.652 (inactive) | -0.169 | 0.54 | 0.342 | -0.0967 | 1.7 | 0.0658 | 0.396 | 0.0514 (inactive) | 0.719 | 0.965 | -0.227 | 0.251 | -0.204 | 0.258
CC(C)Cc1ccc(CN2CC[C@@H](NS(=O)(=O)c3ccccc3)C2)cc1 | 1.01 | -14.6 (active) | -20.9 (active) | -3.57 (inactive) | 0.846 | -19.6 (active) | -0.296 | 0.864 | 0.12 | -0.154 | -0.265 | -0.367 | -0.747 | 3.53 (inactive) | -0.0725 | -0.375 | -0.608 | 0.0789 | 0.292 | 0.298
COc1ccccc1CN1C(=O)c2ccccc2[C@@H](C(=O)NCCN2CCOCC2)[C@@H]1c1ccc(CO)cc1 | 0.663 | -0.884 (inactive) | 0.067 (inactive) | -0.805 (inactive) | 3.32 | 0.339 (inactive) | -0.0948 | 0.025 | 0.209 | -0.156 | 1.5 | -0.0936 | 0.658 | -0.468 (inactive) | -0.264 | 0.342 | -0.502 | -0.334 | -0.0485 | 0.52
O=C/C=C/c1ccc2c(c1)OCO2 | 0.274 | -3.66 (inactive) | -16.7 (active) | -1.69 (inactive) | -0.857 | -1.98 (inactive) | -0.151 | 0.542 | 0.0863 | -0.0978 | 0.229 | -0.295 | -0.475 | -0.675 (inactive) | 0.562 | 0.469 | 0.614 | 0.506 | 0.486 | 1.25
C=CC[C@@H](OC(=O)Nc1ccc(OC)cc1)c1ccc(O)c2ccccc12 | 1.28 | -23.6 (active) | -19.6 (active) | -1.31 (inactive) | 2.28 | 1.05 (inactive) | -0.142 | 1.46 | 1.05 | 0.0225 | 1.43 | -0.0942 | -0.0826 | -0.806 (inactive) | 1.2 | 1.28 | 1.06 | 1.4 | 1.23 | 1.07
COC(=O)[C@@]1(Cc2ccccc2N=[N+]=[N-])COC(c2ccc(OCCCO)cc2)=N1 | 1.24 | -1.33 (inactive) | -11 (active) | -1.99 (inactive) | 2.08 | -0.574 (inactive) | 0.137 | -0.353 | 0.0418 | -0.0762 | 1.48 | 0.89 | 1.26 | -0.127 (inactive) | 0.0938 | 0.478 | -0.3 | -0.0373 | -0.349 | 1.52
COCCOC(=O)N1C(=O)[C@@]2(c3cc(C#CCC(C(=O)OC)C(=O)OC)ccc31)[C@H](c1ccc(O)cc1)N1[C@H](c3ccccc3)[C@H](c3ccccc3)OC(=O)[C@H]1[C@@H]2C(N)=O | 1.28 | -0.151 (inactive) | 0.431 (inactive) | 0.291 (inactive) | 3.06 | -0.138 (inactive) | 0.216 | 0.604 | 0.828 | 0.0717 | 0.224 | 0.36 | 0.461 | -1.06 (inactive) | 0.833 | 1.06 | 0.212 | 0.825 | 0.417 | 0.626
C=CCOC(=O)[C@H]1[C@@H]2C(=O)O[C@@H](c3ccccc3)[C@@H](c3ccccc3)N2[C@@H](c2ccc(OCCOC(=O)[C@@H]3C[C@@H]4C(=O)NCC(=O)N4[C@@H]3c3ccc(O)cc3)cc2)[C@]12C(=O)Nc1ccccc12 | 1.56 | -4.85 (inactive) | -0.234 (inactive) | 1.47 (inactive) | 2.35 | 2.36 (inactive) | -0.153 | 1.81 | 1.12 | -0.0828 | 1.24 | -0.206 | -0.167 | -1.15 (inactive) | 1.14 | 1.19 | 0.457 | 1.34 | 0.535 | 0.217
O=C(O)[C@@]1(Cc2ccccc2)N=C(c2ccc(OCCCO)cc2)O[C@H]1c1ccccc1 | 1.48 | 0.552 (inactive) | -0.93 (inactive) | 0.115 (inactive) | 2.42 | 0.625 (inactive) | -0.126 | 0.454 | 0.793 | -0.184 | 1.03 | 0.116 | 0.614 | -0.674 (inactive) | 0.252 | -0.11 | -1.02 | 0.0206 | -0.872 | 0.779
